Source: PubChem BioAssay
Calls of active or inactive are those of the source. Unless noted, the rule behind the calls is not given here.

Legend:
[1] = HepG2 liver cancer cell viability effects, profiling panel, resazurin fluorescence, 24 h, PK04 Diversity Set (AID 1172); conditions: higher = more signal; note: test concentration not given here
[2] = basal S. cerevisiae growth modulation, no modifier, primary screen, OD600, strain BY4716, 24 h, basal condition (AID 1173); conditions: OD600, 24 h, higher = more signal, called active from +8 up or from −8 down
[3] = MM1S myeloma cell viability, profiling panel, resazurin fluorescence, basal, 24 h, PK04 Diversity Set (AID 1174); conditions: higher = more signal, called active from +8 up or from −8 down;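 note: MM1S multiple myeloma cell line; test concentration not given here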
[4] = molecular target: Dihydroorotate dehydrogenase (quinone), mitochondrial (Plasmodium falciparum (isolate 3D7)) (UniProt Q08210); assay: PfDHODH enzyme inhibitors, primary screen, biochemical, C-terminal His tag, absorbance 600 nm (AID 1175); conditions: DCIP absorbance 600 nm, higher = more signal, called active from +8 up or from −8 down;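 note: recombinant parasite enzyme with a five histidine tag at its C terminus; test concentration not given here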
Sequence of Dihydroorotate dehydrogenase (quinone), mitochondrial (Plasmodium falciparum (isolate 3D7)) (Q08210 whole entry, looked up): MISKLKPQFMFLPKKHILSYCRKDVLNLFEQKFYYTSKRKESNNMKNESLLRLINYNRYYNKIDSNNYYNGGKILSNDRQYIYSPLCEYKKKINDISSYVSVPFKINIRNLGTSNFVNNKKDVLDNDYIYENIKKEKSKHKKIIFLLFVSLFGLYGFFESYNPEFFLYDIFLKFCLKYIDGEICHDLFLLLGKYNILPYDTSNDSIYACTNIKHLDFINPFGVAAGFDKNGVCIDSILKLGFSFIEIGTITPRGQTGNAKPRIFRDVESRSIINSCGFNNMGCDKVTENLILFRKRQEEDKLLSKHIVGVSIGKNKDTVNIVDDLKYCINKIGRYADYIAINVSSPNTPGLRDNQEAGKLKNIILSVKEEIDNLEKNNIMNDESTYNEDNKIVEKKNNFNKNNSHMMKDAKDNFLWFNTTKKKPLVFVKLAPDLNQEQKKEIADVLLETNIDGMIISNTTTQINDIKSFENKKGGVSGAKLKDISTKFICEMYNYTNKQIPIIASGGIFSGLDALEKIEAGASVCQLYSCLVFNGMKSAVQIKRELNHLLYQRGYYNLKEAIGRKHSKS

[5] = P. aeruginosa biofilm formation inhibitors, primary screen, strain PAO1, LB-PBS medium, absorbance 600 nm (AID 1176); note: test concentration not given here; conditions: P. aeruginosa PAO1 growth/biofilm, A600, 12 h; higher = more signal
[6] = S. cerevisiae RM11-1a growth modifiers, primary screen, strain RM11-1a, OD600, basal, 24 h (AID 1177); conditions: OD600, 24 h, higher = more signal, called active from +8 up or from −8 down;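 note: cultures grown under basal conditions with no added stressor; test concentration not given here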
[7] = E. coli acrAB mutant growth effects, primary screen, E. coli filamentation inducers, strain DRC39, OD650, 24 h (AID 1178); conditions: higher = more signal, called active from +8 up or from −8 down;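 note: growth measured as culture turbidity by optical density at 650 nm; test concentration not given here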
[8] = E. coli acrAB mutant growth effects, primary screen, E. coli filamentation inducers, strain DRC39, OD650, 48 h (AID 1179);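 note: screen aims at cell division blockers that make cells filament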; conditions: E. coli DRC39 delta-acrAB growth, higher = more signal, called active from +8 up or from −8 down
[9] = RPMI8226 myeloma cell viability, profiling panel, resazurin fluorescence, basal, 24 h, PK04 Diversity Set (AID 1180); conditions: higher = more signal;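 note: RPMI8826 multiple myeloma cell line at 5000 cells per well; test concentration not given here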
[10] = molecular target: E3 ubiquitin-protein ligase XIAP (Homo sapiens) (UniProt P98170); assay: XIAP binders, primary screen, biophysical, small-molecule microarray, fluorescence 635 nm (AID 1181); conditions: small-molecule microarray binding, higher = more signal;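 note: score merges 667 nm emission and signal to noise over triplicate slides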
Sequence of E3 ubiquitin-protein ligase XIAP (Homo sapiens) (P98170 whole entry, looked up): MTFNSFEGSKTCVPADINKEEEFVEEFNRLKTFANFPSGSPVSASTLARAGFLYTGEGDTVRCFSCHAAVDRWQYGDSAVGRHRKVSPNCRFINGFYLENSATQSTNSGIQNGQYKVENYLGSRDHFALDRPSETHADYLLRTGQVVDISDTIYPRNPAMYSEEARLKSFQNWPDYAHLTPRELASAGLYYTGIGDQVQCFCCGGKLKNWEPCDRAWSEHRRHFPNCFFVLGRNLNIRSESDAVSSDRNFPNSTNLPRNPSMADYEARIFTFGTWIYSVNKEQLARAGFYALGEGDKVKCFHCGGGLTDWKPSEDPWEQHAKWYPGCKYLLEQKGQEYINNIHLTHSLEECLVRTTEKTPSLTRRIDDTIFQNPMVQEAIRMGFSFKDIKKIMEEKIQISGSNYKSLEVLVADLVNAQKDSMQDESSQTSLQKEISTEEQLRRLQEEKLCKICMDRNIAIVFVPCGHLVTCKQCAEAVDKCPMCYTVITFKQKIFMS

| Structure (SMILES) | z-score [1] | z-score [2] | z-score [3] | composite z-score [4] | z-score [5] | z-score [6] | z-score [7] | z-score [8] | z-score [9] | composite z-score [10] |
| --- | --- | --- | --- | --- | --- | --- | --- | --- | --- | --- |
| O=C(C1N=C(c2ccc(OCCCO)cc2)N(c2ccccc2)O1)N1CCCCC1 (stereo not given) | 0.377 | -0.769 (inactive) | 1.15 (inactive) | -0.152 (inactive) | -1.35 (inactive) | -0.587 (inactive) | 0.457 (inactive) | 0.15 (inactive) | 0.188 | 0.0761 |
| CCOC(=O)C[C@H]1[C@H](OC(=O)c2cc3ccccc3oc2=O)[C@@H](NC(=O)c2ccc3ccccc3n2)c2cc(OCCCO)ccc2N1C(=O)Cc1ccc(OC)cc1 | 1.16 | -0.105 (inactive) | -0.76 (inactive) | -0.543 (inactive) | -1 (inactive) | 0.796 (inactive) | 0.662 (inactive) | 0.0535 (inactive) | -0.284 | -0.173 |
| C=CC[C@@]1(C(=O)NCCCOC)N=C(c2ccc(OCCCO)cc2)O[C@@H]1c1ccccc1 | -0.843 | -1.85 (inactive) | -0.203 (inactive) | -1.65 (inactive) | -0.375 (inactive) | -1.27 (inactive) | -0.12 (inactive) | 1.13 (inactive) | -0.1 | 0.065 |
| CC(C)[Si]1(C(C)C)OCc2cc(C3CC3)nc(-c3ccc(Oc4ccccc4)cc3)c21 | 0.467 | 1.64 (inactive) | 1.03 (inactive) | 0.483 (inactive) | 0.173 (inactive) | 2.12 (inactive) | 0.362 (inactive) | 0.0518 (inactive) | -0.497 | -0.299 |
| C=CCC(OC(C)=O)[C@@H]1[C@@H](N(Cc2ccc(-c3cccc(C(F)(F)F)c3)o2)C(=O)Cc2ccc(OC)cc2)c2cc(OCCCO)ccc2N1C(=O)c1ccc(-c2ccccc2)cc1 (stereo not given in full) | -1.35 | -0.0331 (inactive) | -0.0666 (inactive) | 0.821 (inactive) | -0.24 (inactive) | 0.0869 (inactive) | -0.165 (inactive) | -0.555 (inactive) | -0.197 | 0.125 |
| C=CCC(OC(C)=O)[C@@H]1[C@@H](N(Cc2ccc(-c3ccccc3)cc2)C(=O)c2ccc(-c3ccccc3)cc2)c2cc(OCCCO)ccc2N1C(=O)c1ccc2ccccc2c1 (stereo not given in full) | -0.723 | 0.416 (inactive) | 0.149 (inactive) | -0.746 (inactive) | 0.35 (inactive) | -0.583 (inactive) | -0.91 (inactive) | -0.756 (inactive) | -0.205 | 0.0423 |
| CN(C)c1ccc(C(O)C2C=CC3C(=O)NC(=O)C3N2Nc2ccccn2)cc1 (stereo not given) | -0.8 | 1.03 (inactive) | -1.21 (inactive) | 0.957 (inactive) | 0.503 (inactive) | 0.489 (inactive) | -0.738 (inactive) | 0.0674 (inactive) | -1.79 | 0.0726 |
| C=CCC(OC(C)=O)[C@@H]1[C@@H](N(Cc2cc3ccccc3o2)C(=O)Cc2ccc(F)cc2)c2cc(OCCCO)ccc2N1C(=O)Cc1ccc2ccccc2c1 (stereo not given in full) | 0.278 | -0.0417 (inactive) | 0.72 (inactive) | -13.4 (active) | 0.526 (inactive) | -0.146 (inactive) | -1 (inactive) | -0.861 (inactive) | 0.189 | 0.109 |
| [N-]=[N+]=NCc1ccccc1[C@@H]1OC(c2ccc(OCCCO)cc2)=N[C@]1(CCS(=O)(=O)c1ccccc1)C(=O)O | -0.274 | -0.577 (inactive) | -0.906 (inactive) | 0.456 (inactive) | -0.0583 (inactive) | 0.275 (inactive) | -0.447 (inactive) | 0.0549 (inactive) | -1.4 | 0.0537 |
| CCCCCN1CC=CC23O[C@@H]4C=CCCOC(=O)C4[C@H]2C(=O)N(CCCCCCO)[C@@H]3C1=O (stereo not given in full) | 0.678 | 0.605 (inactive) | 0.0267 (inactive) | 0.401 (inactive) | 0.55 (inactive) | 0.543 (inactive) | 0.649 (inactive) | 0.567 (inactive) | 0.424 | 0.0702 |
| C#CCN(Cc1ccccc1Br)[C@H](/C=C/c1ccccc1)[C@@H](O)Cc1ccccc1 | 1.71 | 0.31 (inactive) | -0.309 (inactive) | 0.342 (inactive) | -0.0825 (inactive) | 1.05 (inactive) | 1.84 (inactive) | 1.24 (inactive) | -0.971 | -0.0559 |
| O=C1O[C@H](c2ccccc2)[C@H](c2ccccc2)N2[C@H]1[C@@H](C(=O)O)[C@]1(C(=O)Nc3ccc(C#CCCO)cc31)[C@H]2c1ccccc1OCCO | -0.732 | -0.498 (inactive) | 0.716 (inactive) | -0.408 (inactive) | 0.573 (inactive) | 0.626 (inactive) | -0.88 (inactive) | -1.22 (inactive) | 1.5 | 0.177 |
| Cc1ccc(S[C@]2(C(=O)O)CC(=O)N(C3CCCCC3)[C@@H]2c2ccc(CO)cc2I)cc1 | 0.465 | -1.67 (inactive) | -0.353 (inactive) | -0.664 (inactive) | -0.137 (inactive) | -0.92 (inactive) | 0.475 (inactive) | 0.0129 (inactive) | -0.74 | -0.0525 |
| O=C1NC(=O)C2C1C=CC(C(O)c1ccco1)N2Nc1ccc(Cl)cc1Cl (stereo not given) | -2.04 | -17 (active) | -1.41 (inactive) | 0.893 (inactive) | 0.711 (inactive) | -5.34 (inactive) | -0.725 (inactive) | -1.86 (inactive) | -1.28 | 0.257 |
| COCCOC(=O)N1C(=O)[C@@]2(c3cc(C#CC4(O)CCCCCC4)ccc31)[C@H](c1ccc(O)cc1)N1[C@H](c3ccccc3)[C@H](c3ccccc3)OC(=O)[C@H]1[C@@H]2C(=O)N1CCN(c2ncccn2)CC1 | 0.0439 | -0.31 (inactive) | -0.705 (inactive) | 0.244 (inactive) | 0.654 (inactive) | 0.326 (inactive) | -0.462 (inactive) | 0.0188 (inactive) | -0.528 | 0.0487 |
| COCCCNC(=O)[C@@H]1c2ccccc2C(=O)N(C(C)C)[C@H]1c1ccc(CO)cc1 | -0.388 | 0.214 (inactive) | 0.054 (inactive) | 0.367 (inactive) | 0.168 (inactive) | 1.03 (inactive) | 0.0099 (inactive) | -0.525 (inactive) | -0.0303 | -0.127 |
| [N-]=[N+]=Nc1ccccc1[C@@H]1OC(c2ccc(OCCCO)cc2)=N[C@]1(Cc1ccccc1)C(=O)N1CCCCC1 | -0.819 | -0.592 (inactive) | -3.26 (inactive) | -0.128 (inactive) | 0.109 (inactive) | 1.08 (inactive) | 0.241 (inactive) | 0.174 (inactive) | -3.5 | 0.0512 |
| O=C1[C@H]2C=C(I)[C@H](C[C@@H]2OCCOCCO)[C@@]12CO2 | 0.0263 | -0.28 (inactive) | -0.448 (inactive) | 0.0832 (inactive) | 0.224 (inactive) | -0.145 (inactive) | -0.331 (inactive) | -0.175 (inactive) | -0.244 | -0.304 |
| C=CC[C@@H](OC(=O)Nc1ccc(SC)cc1)c1ccc(O)c(F)c1 | -0.227 | -15.5 (active) | -2.32 (inactive) | -1.9 (inactive) | 1.57 (inactive) | -6.97 (inactive) | 1.75 (inactive) | 1.38 (inactive) | -0.872 | -0.02 |
| CCCC=C(CCC)[C@@H](NP(=O)(c1ccccc1)c1ccccc1)c1ccc(-c2ccccc2)cc1 | 0.127 | 2.21 (inactive) | -1.16 (inactive) | 0.23 (inactive) | -0.511 (inactive) | 1.42 (inactive) | -0.492 (inactive) | 0.477 (inactive) | -1.72 | 0.144 |
| O=C1N(Cc2ccccc2)c2ccccc2C[C@]12N=C(c1ccc(OCCCO)cc1)O[C@@H]2c1ccccc1 | -0.658 | 0.0989 (inactive) | -2.55 (inactive) | 0.581 (inactive) | 1.58 (inactive) | 1.29 (inactive) | 0.223 (inactive) | -0.2 (inactive) | -2.6 | -0.135 |
